The record followed here is PubChem BioAssay AID2690 (NMMLSC, 2010).

Screen size: about 330,000 compounds; about 590 (0.18%) were called active. This excerpt belongs to a sample that is enriched for actives. Unmarked numbers belong to inactive results.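 Rule for the calls: active = superoxide response under a set limit, about three screen SD below normal (cut at about 65% in these data); inactive = the rest.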

This test is described as follows: yeast aging ROS inhibitors as calorie-restriction mimetics – HTS, primary screen (AID 2690).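 Note: yeast aged for seven days with compound at 30 °C before DHE staining; 100% = average MFI of all compound-treated wells on the plate with controls excluded.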 The note with it: S. cerevisiae aged cells, superoxide DHE fluorescence; at 10 µM; active compounds read low.
For `O=C(CSc1nc2[nH]c(=O)[nH]c(=O)c2s1)Nc1cccc(F)c1`, the superoxide response (% of plate mean) was 94.1%.
The figure for `Cc1nn(CC(=O)Nc2ccc3c(c2)nc(CN2CCCCC2)n3C)c(=O)c2ccccc12` is 94.1%; for `CCOC(=O)c1c(C)nn(-c2ncccc2NC(=O)CCC(=O)O)c1C` it is 122%; for `O=C(Nc1ccc(Br)cn1)c1ccc([N+](=O)[O-])cc1Cl` it is 64.7% (active).
The figure for `COC(=O)c1ccc(NC(=S)Nc2cccc(C)n2)cc1` is 105%.
The result for `Cc1cc2ncn(CCCCOc3ccccc3)c2cc1C` reads 80.1%; that for `O=[N+]([O-])c1cc(S(=O)(=O)Nc2cccc(Cl)c2)ccc1N=Nc1c(O)[nH]c2ccccc12`, 91.3%.
Regarding `CCOC(=O)C1=CN(Cc2ccc(Br)cc2)S(=O)(=O)N(C)C1C` (stereo unspecified), the superoxide response (% of plate mean) was 105%.
The result for `Cc1cc(C(F)F)n2nc(C(=O)Nc3ccc(S(=O)(=O)NC45CC6CC(CC(C6)C4)C5)cc3)nc2n1` reads 62.8% (active).
As to `COc1ccc(NS(=O)(=O)c2ccc(O)c(C(=O)OCC(=O)NC3CCCCC3)c2)cc1`, the superoxide response (% of plate mean) is 93.5%.
The figure for `COc1cc(CO)ccc1OCC(=O)Nc1cccc2ccccc12` is 99.9%; for `CC1(C(=O)NCCc2c[nH]c3ccccc23)C=CC2(CCCCC2)N1C(=O)c1ccccc1` (stereo unspecified) it is 93.9%.
The result for `Cc1ccccc1N1CCN(C2CCCN(C(=O)c3cn4c(C)cccc4n3)C2)CC1` (stereo unspecified) reads 98.9%; that for `CCCC(NC(=O)c1ccco1)c1nc2ccccc2[nH]1` (stereo unspecified), 103%; that for `Cc1cc2oc(C(=O)Nc3c(C)n(C)n(-c4ccccc4)c3=O)c(C)c2cc1Cl`, 43% (active).
Consider `CC(=O)c1c(C)c[nH]c1C`, for which the superoxide response (% of plate mean) is 90.3%.
The result for `O=c1o[nH]c(-c2ccccc2)c1N=Nc1c(F)cccc1Cl` reads 105%; that for `COc1cc(-c2nnn(CC(=O)NCc3ccccc3)n2)cc(OC)c1OC`, 65.3% (active).
The figure for `O=C(O)c1ccccc1-c1ccccc1C(=O)NCCc1ccccc1` is 108%.
The figure for `COc1ccc(CNC(=O)Cc2ccc(-c3ccccc3)cc2)cc1OC` is 98.2%.
For `COc1cc(NC(=O)C2=C(C)OCCS2)c(Cl)cc1C(=O)NCCN1CCN(C)CC1`, the superoxide response (% of plate mean) is 99.2%.
In the case of `O=C(CSCc1ccccc1)Nc1ccccc1`, the superoxide response (% of plate mean) is 42.6% (active).
As for `CCN(CC)S(=O)(=O)c1cc([N+](=O)[O-])ccc1NNC(=O)Nc1ccccc1`, the superoxide response (% of plate mean) was 101%.
The figure for `C/C(=N\NS(=O)(=O)c1ccccc1)c1c(O)cc(C)oc1=O` is 102%.
The result for `Cc1c(NC(=O)c2coc(=O)c(Br)c2)c(=O)n(-c2ccccc2)n1C` reads 96.5%; that for `CCCCc1cc(=O)oc2c(C)c(OCC(=O)N3CCC(C(N)=O)CC3)ccc12`, 81.2%; that for `Cc1c(NC(=O)c2cc(-c3ccc(Br)cc3)on2)c(=O)n(-c2ccccc2)n1C`, 98.6%.
The figure for `CCOc1ccc(N2CC(C(=O)N/N=C/c3sccc3C)CC2=O)cc1` (stereo unspecified) is 100%; for `CCN(CC)c1nc(-c2ccccc2)cc(C(F)(F)F)c1C#N` it is 87%; for `CC(=O)c1ccc(N2CCN(C(=O)c3ccc4nc[nH]c4c3)CC2)cc1` it is 112%.
Regarding `Cc1ccc(N2CCN(S(=O)(=O)c3ccc(F)cc3)CC2)c(C)c1`, the superoxide response (% of plate mean) was 106%.
On to `C=CCNC(=O)C12CC3CC(C1)CC(C(=O)NCC=C)(C3)C2`, for which the superoxide response (% of plate mean) is 96%.
The result for `O=C(CSc1nnnn1C1CCCC1)Nc1ccc2c(c1)OCCO2` reads 98.8%; that for `NC(=S)Nc1c(Cl)cccc1Cl`, 46.6% (active); that for `O=C(COC(=O)CCCNC(=O)c1ccc(Cl)cc1)Nc1cc(Cl)ccc1Cl`, 98.1%.
The figure for `Cc1ccsc1C(=O)OCC(=O)NCCc1ccccc1` is 92.1%; for `Cc1ccc(NC(=O)CSCC(=O)N2CCOCC2)cc1` it is 98.5%.
The figure for `Cc1ccc(-c2noc(CNC(=O)c3ccoc3C)n2)cc1` is 85%; for `Cc1cc(CNC(=O)C2CCC(=O)N(CCc3ccc(Cl)cc3)C2)no1` (stereo unspecified) it is 101%.
For the compound `CN(C)c1ccc(/C=N\S(=O)(=O)c2ccccc2)cc1`, the superoxide response (% of plate mean) is 64.7% (active).
The result for `COc1ccc2c(c1)OC(O)(C(F)(F)C(F)F)CC2=O` (stereo unspecified) reads 82.7%; that for `COc1ccc(CCNC(=O)c2ccccc2-c2ccccc2C(=O)O)cc1OC`, 57.2% (active).
The result for `O=S(=O)(NCCCCCCNS(=O)(=O)c1c(F)cccc1F)c1ccc2c(c1)OCCO2` reads 104%; that for `COc1ccc(CNC(=O)C2CC(c3ccc(C(F)(F)F)cc3)=NO2)cc1` (stereo unspecified), 103%.
The figure for `CN=C(Nc1cccc(S(=O)(=O)N2CCOCC2)c1)c1ccccc1` is 96.6%; for `CC(C)(C)NC(=O)c1cccc(NC(=O)Cc2ccc(Br)cc2)c1` it is 91.5%; for `Cc1cc(F)ccc1S(=O)(=O)Nc1ncnc2scc(-c3ccc(F)cc3)c12` it is 103%.
Regarding `Cc1cc(C)cc(NC(=O)COC(=O)c2cc(C)oc2C)c1`, the superoxide response (% of plate mean) was 95.1%.
The result for `COc1ccc(C(C)C)cc1S(=O)(=O)Nc1ncn[nH]1` reads 87.8%.
The figure for `COc1ccc(Nc2nc(NCc3ccco3)nc(N/N=C/c3ccccc3Cl)n2)cc1` is 99.5%; for `CCC(C(=O)OCC(=O)Nc1c(Cl)cc(Cl)cc1Cl)c1ccccc1` (stereo unspecified) it is 101%.
The result for `Cc1ccc(-c2nn(C(C)(C)C)c3ncnc(N)c23)cc1` reads 55.4% (active); that for `CCOc1ccc2nc(Cl)c(C3CC(c4ccccc4)=NN3C(=O)c3cccs3)cc2c1` (stereo unspecified), 75.7%.
As to `CNC(=O)c1cccc2nc3ccccc3nc12`, the superoxide response (% of plate mean) is 47% (active).
The figure for `O=[N+]([O-])c1ccc2nc(-c3ccccn3)[nH]c2c1` is 98.5%.
In the case of `C=C(C)CNC(=O)c1ccc(OC2CCN(C(=O)COC)CC2)cc1`, the superoxide response (% of plate mean) was 103%.
The result for `O=C(NC(=S)Nc1ccccc1N1CCCCC1)c1ccc(F)cc1` reads 98.2%; that for `C/C(N)=C(/C#N)C(=O)COC(=O)C1=NN(c2ccccc2)C(=O)CC1`, 82.1%.
On to `CCn1cc(C(=O)NCCO)c(=O)c2cc(F)c(N3CCN(C)CC3)cc21`, for which the superoxide response (% of plate mean) is 99.8%.
With `CCCC1NC(=S)NC(C)=C1C(C)=O` (stereo unspecified), the superoxide response (% of plate mean) is 92.8%.
The figure for `CCOc1ccccc1NC(=O)C12CC3CC(C1)CC(c1ccc(C)cc1)(C3)C2` is 95.5%; for `COc1cc(-c2c(-c3ccc4c(c3)OCO4)noc2C)ccc1F` it is 94.1%; for `COc1ccc(C2=NN(c3nc4ccccc4s3)C(=O)C2)cc1` it is 51% (active).
The figure for `Clc1nc(NC2CCCC2)nc(N2CCOCC2)n1` is 104%; for `Cc1cccc2[nH]c(CN(C)C(=O)C3CCC(=O)N(CCc4ccccc4)C3)nc12` (stereo unspecified) it is 102%; for `CCc1ccccc1NC(=O)CN(C)C(=O)c1cc(C2CC2)nn1-c1ccccc1` it is 117%.
On to `CC1(C)CC(=O)C=C(c2cccc3c2Oc2ccccc2S3)C1`, for which the superoxide response (% of plate mean) was 109%.
The figure for `COc1ccc(C2=Nc3cc(C)ccc3OC2)cc1` is 99.1%; for `O=C(Nc1ccccc1N1CCCC1)c1ccc2ccccc2c1` it is 59% (active); for `O=C(Nc1ccccc1C(=O)N1CCCCCC1)c1ccccc1Cl` it is 106%.
For `COc1ccc([N+](=O)[O-])cc1-c1nc2ccccc2nc1-c1ccccc1`, the superoxide response (% of plate mean) was 99.1%.
The result for `CC(=O)NC1=NN(C(C)=O)C(C)(CCS(=O)(=O)c2ccc(Cl)c(Cl)c2)S1` (stereo unspecified) reads 63.7% (active); that for `N=C1C(=O)OCC1c1ccccc1NC(=O)CN1CCCCC1` (stereo unspecified), 110%.
The figure for `O=C(Nc1c(Cl)cccc1Cl)C1CCC1` is 111%; for `Cc1ccc2cccc(S(=O)(=O)N3CCN(c4ccccc4F)CC3)c2n1` it is 61.4% (active); for `Cc1csc2ncc(C(=O)N(Cc3ccccc3)c3ccccn3)c(=O)n12` it is 92.8%.
On to `O=C(NCCCNC(=O)NC1CCCCC1)NC1CCCCC1`, for which the superoxide response (% of plate mean) was 106%.
The figure for `COC(=O)c1ccc(S(=O)(=O)c2ccc(C(=O)OC)s2)s1` is 101%.
Turning to `CC1(C)CC[C@@]2(C(=O)O)C(C1)C1=CCC3[C@@]4(C)CC[C@H](O)C(C)(C)C4CC[C@@]3(C)[C@]1(C)C[C@H]2O` (stereo partly specified), the superoxide response (% of plate mean) is 88%.
With `CCOc1c(N2CCCCC2)c(=O)c1=O`, the superoxide response (% of plate mean) is 105%.
The figure for `COC1=CCC2([N+](=O)[O-])CN(CC(=O)O)CC1([N+](=O)[O-])C2` (stereo unspecified) is 98.8%; for `CCc1ccccc1NC(=O)NCCN1CCCCC1` it is 92.8%; for `OC(c1nc2ccc(F)cc2[nH]1)C(O)c1nc2ccc(F)cc2[nH]1` (stereo unspecified) it is 103%.
The result for `Cc1cccc(OCC(=O)OCC(=O)Nc2ccc(Cl)cn2)c1` reads 99.9%; that for `COC(=O)c1ccc(OCC(=O)NC(C)(C)C)cc1`, 102%.
The figure for `CN(C)c1ccc(/C=N/NC(=O)C(O)c2ccc(Br)cc2)cc1` (stereo unspecified) is 110%.
Regarding `COc1ccccc1C(=O)N1CCNC(=O)C1CC(=O)Nc1ccc(Cl)cc1` (stereo unspecified), the superoxide response (% of plate mean) was 103%.
Regarding `O=C1NC(=Nc2ccc(Cl)cc2)SC1Cc1cccc(Cl)c1Cl` (stereo unspecified), the superoxide response (% of plate mean) was 121%.
The figure for `COC(=O)CNC(=O)c1ccc(OC2CCN(C(=O)C3CC3)CC2)cc1` is 64% (active).
The figure for `CCCC(C(=O)NCc1ccco1)N(C(=O)CNS(=O)(=O)c1ccccc1)C1CCCC1` (stereo unspecified) is 101%; for `COc1ccc(-c2nc(CS(=O)CC(=O)N3CCc4ccccc4C3)c(C)o2)cc1` (stereo unspecified) it is 92.3%.
The figure for `OC(c1nc2ccccc2[nH]1)C(O)C(O)C(O)c1nc2ccccc2[nH]1` (stereo unspecified) is 59.9% (active); for `CCc1ccc(-c2nc(SCC(=O)NC3CCCC3)n[nH]2)cc1` it is 109%; for `Cc1ccc(-c2cc(C(=O)NC3CCN(Cc4ccccc4)CC3)c3ccccc3n2)cc1` it is 107%.
As to `NC(=O)Cc1ccc2c(c1)[nH]c1ccccc12`, the superoxide response (% of plate mean) was 40.8% (active).
The result for `COc1ccc(OCCCC(=O)OC(C)C(=O)Nc2ccccc2[N+](=O)[O-])cc1` (stereo unspecified) reads 95.2%.
